# Results reported in PubChem BioAssay (NCATS).
# Where “and” joins values, the source holds several entries; their conditions need not be identical. Equal entries are not always repeated. Results filed as inconclusive are left out. Calls of active or inactive are those of the source. The call rests on the fitted dose curve; in most records, active means well fitted cell-killing curve with a large enough effect in the repeat runs; inconclusive means weak or mixed curves; inactive means flat fitted curve, though single readings scatter.
# Test: qHTS assay for small molecule agonists of the antioxidant response element (ARE) signaling pathway measured by Nrf2-dependant transcriptional activity - cell viability counter screen (AID 720653)
# Settings: ARE-bla HepG2 viability, CellTiter-Glo ATP luminescence, 16 h; max response: hits give low values
# In short: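 ARE-bla HepG2 cells (2,000/well) rested 5 hrs at 37C/5% CO2, then exposed to compounds in DMSO for 16 hrs. Viability was read in the same wells as intracellular ATP by luminescence, 30 min at room temperature after reagent addition.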
# On the % scale 0 is the no-effect control and ±100 the full control effect.
row,SMILES,max response
1,C/C(=N\NC(=O)Nc1cc(F)cc(F)c1)c1ncccc1C(=O)O,-4.25% (inactive) and -0.19% (inactive)
2,CCCC1COC(Cn2cncn2)(c2ccc(Cl)cc2Cl)O1 (stereo not given),-18.4% (inactive) and -18.3% (inactive)
3,Cc1cnc(C2=NC(C)(C(C)C)C(=O)N2)c(C(=O)O)c1 (stereo not given),-15.3% (inactive) and 23.5% (inactive)
4,O=S(=O)(c1ccc(O)cc1)c1ccc(O)cc1,-5.42% (inactive)
5,CCOP(=O)(O)C(N)=O,-6.84% (inactive)
6,CCOc1nc(NC)nc(NC(=O)NS(=O)(=O)c2ccccc2C(=O)OC)n1,13.3% (inactive)
7,COc1ccc(O)c(C(C)(C)C)c1,1.24% (inactive)
8,CCOP(=S)(OCC)SCC(=O)NC(C)C,2% (inactive)
9,NS(=O)(=O)C(F)(F)C(F)(F)C(F)(F)C(F)(F)C(F)(F)C(F)(F)C(F)(F)C(F)(F)F,-2.62% (inactive)
10,Clc1ccc([C@]2(Cn3cncn3)C[C@@H](Br)CO2)c(Cl)c1,-16.1% (inactive) and 0.925% (inactive)
11,CCOP(=O)(SC(C)CC)SC(C)CC (stereo not given),-6.4% (inactive)
12,CNC(=O)Oc1cccc2c1OC(C)(C)C2O (stereo not given),-15.8% (inactive)
13,C/C(=N\C(N)=O)N(C)Cc1ccc(Cl)nc1,-7.18% (inactive)
14,O=S1OC[C@@H]2[C@H](CO1)[C@@]1(Cl)C(Cl)=C(Cl)[C@]2(Cl)C1(Cl)Cl (stereo not given in full),-3.19% (inactive) and 3.58% (inactive)
15,FC(F)(F)c1ccc(OCCCOc2c(Cl)cc(OCC=C(Cl)Cl)cc2Cl)nc1,-24.7% (inactive)
